Among the data in PubChem BioAssay (NCI) are growth inhibition values, retold here.

Structures are written as SMILES. The panel holds about 79,000 compounds, 15% with a hit somewhere; the sample as a whole holds those more often. A number with no mark means an inactive call. Active and inactive are the calls of the source. Rule as the data show it: active = growth inhibition above about 70%; inactive = the rest.

The nature of assay [1]: NCI Yeast Anticancer Drug Screen. Data for the rad50 strain (AID 155).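 Also: 0% = growth of vehicle-only cultures of the same strain.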 The settings on record: S. cerevisiae rad50 strain growth inhibition, stronger effect = higher value. An outline of the steps: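 Relative growth inhibition (compound vs vehicle) was measured in yeast with a defined repair-gene alteration.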
Assay [2] can be described thus: NCI Yeast Anticancer Drug Screen. Data for the mec2-1 strain (AID 157). Conditions: S. cerevisiae mec2-1 strain, stronger effect = higher value. An outline of the steps:
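Readout is yeast growth inhibition, normalised to vehicle-treated controls, in the mec2-1 strain exposed to compound.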

Assay [3] can be described thus: NCI Yeast Anticancer Drug Screen. Data for the sgs1 mgt1 strain (AID 161).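 Also: 0% = growth of cultures given vehicle only.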 The settings on record: S. cerevisiae sgs1 mgt1 strain, stronger effect = higher value. An outline of the steps: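 Compounds are added to genetically altered yeast, and growth is compared with cultures given vehicle alone to give percent inhibition.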
The nature of assay [4]: NCI Yeast Anticancer Drug Screen. Data for the cln2 rad14 strain (AID 165).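 Also: 0% = growth equal to vehicle treated cultures.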 The settings on record: S. cerevisiae cln2 rad14 strain, stronger effect = higher value. An outline of the steps: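 Relative to vehicle controls, growth inhibition of compound-treated cln2 rad14 yeast was recorded.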
Assay [5] in a line: NCI Yeast Anticancer Drug Screen. Data for the bub3 strain (AID 167). The settings on record: S. cerevisiae bub3 mutant strain, stronger effect = higher value. The method in brief: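 Screening used yeast with an engineered genetic alteration affecting cell cycle control. Compound-exposed cultures were compared with vehicle cultures, and reduced growth was taken as inhibition.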
The nature of assay [6]: NCI Yeast Anticancer Drug Screen. Data for the mlh1 rad18 strain (AID 175). The settings on record: S. cerevisiae mlh1 rad18 strain growth inhibition, stronger effect = higher value. The method in brief:
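Test agents were incubated with a yeast strain of defined genotype (DNA damage repair defect). Inhibition of growth was derived by comparison with vehicle-exposed cultures.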

The mark [7] stands for this setting: at 5.0 µM (retest, dose inferred, filed as 0.5).
Setting [8] is: at 50.0 µM (retest, dose inferred, filed as 5.0).

As to `OCCSCc1cc(Cl)cc(Cl)c1O`, the growth inhibition is 7% in assay [1] (setting [7]); 76% (active) in assay [1] (setting [8]); 56% in assay [1] (at 50.0 µM); -12% in assay [2] (setting [7]); 60% in assay [2] (setting [8]); 48.2% in assay [2] (at 50.0 µM). The growth inhibition in assay [3] (setting [7]) was -6%; in assay [3] (setting [8]), 90% (active); in assay [3] (at 50.0 µM), 78.7% (active); in assay [4] (setting [7]), -10%; in assay [4] (setting [8]), 44%; in assay [4] (at 50.0 µM) it was 44.4%. Also, the growth inhibition in assay [5] (setting [7]) was -6%; in assay [5] (setting [8]) it was 77% (active); in assay [5] (at 50.0 µM), 78% (active); in assay [6] (setting [7]), 0%; in assay [6] (setting [8]) it was 91% (active); in assay [6] (at 50.0 µM) it was 78.8% (active).
As for `CCN(CC)CCCCSc1ccc([N+](=O)[O-])cc1[N+](=O)[O-]`, the growth inhibition was 27% in assay [1] (setting [7]); 45% in assay [1] (setting [8]); 77.6% (active) in assay [1] (at 50.0 µM); 32% in assay [2] (setting [7]); 36% in assay [2] (setting [8]); 45.4% in assay [2] (at 50.0 µM). For the same compound, the growth inhibition was 32% in assay [3] (setting [7]); 68% in assay [3] (setting [8]); 72.8% (active) in assay [3] (at 50.0 µM); 43% in assay [4] (setting [7]); 43% in assay [4] (setting [8]); 59.3% in assay [4] (at 50.0 µM). Besides, the growth inhibition was 30% in assay [5] (setting [7]); 47% in assay [5] (setting [8]); 65.8% in assay [5] (at 50.0 µM); 23% in assay [6] (setting [7]); 44% in assay [6] (setting [8]); 71.9% (active) in assay [6] (at 50.0 µM).
As to `COc1ccccc1NC(=O)c1ccccc1F`, the growth inhibition is -154% in assay [1] (setting [7]); 41% in assay [1] (setting [8]); -2.5% in assay [1] (at 50.0 µM); -47% in assay [2] (setting [7]); -41% in assay [2] (setting [8]); 10.7% in assay [2] (at 50.0 µM). Moreover, the growth inhibition was -61% in assay [3] (setting [7]); -17% in assay [3] (setting [8]); 0.2% in assay [3] (at 50.0 µM); -60% in assay [4] (setting [7]); -72% in assay [4] (setting [8]); 4.65% in assay [4] (at 50.0 µM). Besides, the growth inhibition in assay [5] (setting [7]) is -70%; in assay [5] (setting [8]), 9%; in assay [5] (at 50.0 µM), -3.5%; in assay [6] (setting [7]), -147%; in assay [6] (setting [8]) it was -43%; in assay [6] (at 50.0 µM), -9.6%.
For the compound `CCCCCCCCCCCCNCc1ccc(O)c(OC)c1`, the growth inhibition in assay [1] (setting [7]) was 95% (active); in assay [1] (setting [8]), 97% (active); in assay [1] (at 50.0 µM) it was 97.3% (active); in assay [2] (setting [7]), 97% (active); in assay [2] (setting [8]) it was 98% (active); in assay [2] (at 50.0 µM) it was 97.4% (active). Further, the growth inhibition was 99% (active) in assay [3] (setting [7]); 97% (active) in assay [3] (setting [8]); 44.1% in assay [3] (at 50.0 µM); 93% (active) in assay [4] (setting [7]); 97% (active) in assay [4] (setting [8]); 95.7% (active) in assay [4] (at 50.0 µM). For the same compound, the growth inhibition was 96% (active) in assay [5] (setting [7]); 97% (active) in assay [5] (setting [8]); 97.8% (active) in assay [5] (at 50.0 µM); 98% (active) in assay [6] (setting [7]); 97% (active) in assay [6] (setting [8]); 97.5% (active) in assay [6] (at 50.0 µM).
Take `CN(C)CCC(/C=C/c1ccccc1)=N\Nc1ccc(Cl)cc1`: the growth inhibition was 27% in assay [1] (setting [7]); 99% (active) in assay [1] (setting [8]); 99.2% (active) in assay [1] (at 50.0 µM); 17% in assay [2] (setting [7]); 99% (active) in assay [2] (setting [8]); 99% (active) in assay [2] (at 50.0 µM). Moreover, the growth inhibition is 56% in assay [3] (setting [7]); 100% (active) in assay [3] (setting [8]); 99.1% (active) in assay [3] (at 50.0 µM); 12% in assay [4] (setting [7]); 99% (active) in assay [4] (setting [8]); 99.2% (active) in assay [4] (at 50.0 µM). The growth inhibition was 46% in assay [5] (setting [7]); 99% (active) in assay [5] (setting [8]); 99.3% (active) in assay [5] (at 50.0 µM); 42% in assay [6] (setting [7]); 99% (active) in assay [6] (setting [8]); 85.3% (active) in assay [6] (at 50.0 µM).
As to `COC(=O)Cc1nc2ccccc2s1`, the growth inhibition in assay [1] (setting [7]) was 1%; in assay [1] (setting [8]), 99% (active); in assay [1] (at 50.0 µM), 99.2% (active); in assay [2] (setting [7]), -9%; in assay [2] (setting [8]), 100% (active); in assay [2] (at 50.0 µM) it was 99.5% (active). In addition, the growth inhibition is 11% in assay [3] (setting [7]); 92% (active) in assay [3] (setting [8]); 99.3% (active) in assay [3] (at 50.0 µM); 13% in assay [4] (setting [7]); 96% (active) in assay [4] (setting [8]); 97.3% (active) in assay [4] (at 50.0 µM). Besides, the growth inhibition in assay [5] (setting [7]) is -10%; in assay [5] (setting [8]) it was 100% (active); in assay [5] (at 50.0 µM) it was 98.5% (active); in assay [6] (setting [7]) it was -2%; in assay [6] (setting [8]), 76% (active); in assay [6] (at 50.0 µM), 99% (active).
On to `COc1ccccc1C1c2cc3c(cc2OC(N2CCOCC2)C1C)OCO3` (configuration not stated), for which the growth inhibition was 15% in assay [1] (setting [7]); 18% in assay [1] (setting [8]); 37.2% in assay [1] (at 50.0 µM); 9% in assay [2] (setting [7]); 9% in assay [2] (setting [8]); 14.2% in assay [2] (at 50.0 µM). For the same compound, the growth inhibition in assay [3] (setting [7]) is 26%; in assay [3] (setting [8]) it was 47%; in assay [3] (at 50.0 µM), 26.4%; in assay [4] (setting [7]) it was 25%; in assay [4] (setting [8]) it was 56%; in assay [4] (at 50.0 µM), 18.3%. Besides, the growth inhibition in assay [5] (setting [7]) was 18%; in assay [5] (setting [8]) it was 57%; in assay [5] (at 50.0 µM) it was 40.8%; in assay [6] (setting [7]), 9%; in assay [6] (setting [8]), 32%; in assay [6] (at 50.0 µM), 59.5%.
Regarding `CC[C@@]1(O)C[C@H](OC2CC(N(C)C)C(OC3CC(O)C(OC4CCC(=O)C(C)O4)C(C)O3)C(C)O2)c2c(cc3c(c2O)C(=O)c2c(O)cccc2C3=O)[C@H]1C(=O)OC` (some centres not stated), the growth inhibition in assay [1] (setting [7]) was 95% (active); in assay [1] (setting [8]), 97% (active); in assay [1] (at 50.0 µM), 91.2% (active); in assay [2] (setting [7]), 98% (active); in assay [2] (setting [8]), 99% (active); in assay [2] (at 50.0 µM), 92.8% (active). Moreover, the growth inhibition was 92% (active) in assay [3] (setting [7]); 97% (active) in assay [3] (setting [8]); 91.9% (active) in assay [3] (at 50.0 µM); 92% (active) in assay [4] (setting [7]); 98% (active) in assay [4] (setting [8]); 89.2% (active) in assay [4] (at 50.0 µM). Further, the growth inhibition in assay [5] (setting [7]) is 95% (active); in assay [5] (setting [8]), 98% (active); in assay [5] (at 50.0 µM) it was 91.8% (active); in assay [6] (setting [7]) it was 97% (active); in assay [6] (setting [8]) it was 98% (active); in assay [6] (at 50.0 µM), 92% (active).
With `CC1=C(C)C(N2CCOCC2)CS(=O)(=O)O1` (configuration not stated), the growth inhibition is 4% in assay [1] (setting [7]); 0% in assay [1] (setting [8]); 6.15% in assay [1] (at 50.0 µM); 1% in assay [2] (setting [7]); -3% in assay [2] (setting [8]); -14.4% in assay [2] (at 50.0 µM). For the same compound, the growth inhibition is 5% in assay [3] (setting [7]); 0% in assay [3] (setting [8]); -2.3% in assay [3] (at 50.0 µM); 3% in assay [4] (setting [7]); -1% in assay [4] (setting [8]); 16.4% in assay [4] (at 50.0 µM). For the same compound, the growth inhibition in assay [5] (setting [7]) is -2%; in assay [5] (setting [8]), -1%; in assay [5] (at 50.0 µM), 1.35%; in assay [6] (setting [7]) it was 19%; in assay [6] (setting [8]), 17%; in assay [6] (at 50.0 µM) it was -3.95%.
